Assay results: the supplement of paper PMC4166925
± gives the standard deviation of the averaged measurements. Over roughly 33,000 sequences, “E-score (dimensionless, -0.5 to 0.5)” has its median near -0.049; the highest 2% begin near 0.37. The entries come from a sample that favours the highest values as a whole.

System: T1, PmTbr T-box DNA-binding domain (GST fusion)
T1 sequence: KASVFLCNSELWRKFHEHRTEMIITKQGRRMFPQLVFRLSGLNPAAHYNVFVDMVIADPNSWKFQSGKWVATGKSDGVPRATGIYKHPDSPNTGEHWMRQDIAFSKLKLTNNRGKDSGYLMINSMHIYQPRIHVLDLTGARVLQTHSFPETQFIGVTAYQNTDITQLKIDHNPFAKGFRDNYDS
Experiment: PBM E-score of 8-mer (E-score (dimensionless, -0.5 to 0.5)); Tbr is Tbrain of the sea star Patiria miniata (Pm) or the sea urchin Strongylocentrotus purpuratus (Sp); higher = stronger binding preference
Settings: the construct has about 5 more residues each side
Procedure: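 Universal protein-binding microarray (Agilent AMADID 016060, 60-bp probes with a 35-bp variable region) incubated with 200 nM GST-fused Patiria miniata Tbr T-box DNA-binding domain (residues 272-466) in PBS pH 7.5. Scored for every ungapped 8-mer (given with its reverse complement) by the Universal PBM Analysis Suite as E-score (modified Wilcoxon-Mann-Whitney enrichment, range -0.5 to 0.5; >0.45 counts as bound) and Z-score of median probe intensity. Two replicate arrays (datasets 1 and 2).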

Row | Sequence | PBM E-score of 8-mer
1 | ATTAACAC | 0.449 ± 0.0075
2 | AACACGTC | 0.399 ± 0.021
3 | TGCTAACA | 0.369 ± 0.041
4 | CACCTTCC | 0.4461 ± 0.0012
5 | CACCTGAG | 0.37535 ± 0.00034
6 | GAGGCGCC | 0.269 ± 0.018
7 | CACCTACC | 0.413 ± 0.015
8 | GGTCGATA | 0.0375 ± 0.069
9 | AGACAGGC | -0.103 ± 0.03
10 | ACGTTCAC | 0.227 ± 0.06
11 | GACACCCA | 0.388 ± 0.032
12 | GTCAGTGA | 0.122 ± 0.036
13 | GCCATGTA | -0.101 ± 0.045
14 | AGTGCGAT | 0.427 ± 0.0052
15 | CGGCAATA | -0.0175 ± 0.065
16 | CTTCTCAC | 0.365 ± 0.01
17 | ACAGGTGC | 0.4412 ± 0.0022
18 | GAACCTGC | -0.162 ± 0.0065
19 | CATTCACC | -0.0785 ± 0.054
20 | CAAGTGGC | 0.268 ± 0.028
21 | AGTTCACA | 0.395 ± 0.0064
22 | CAGTTCAC | 0.226 ± 0.023
23 | CAGCAATC | -0.21244 ± 7.8e-05

Row | Sequence | PBM E-score of 8-mer
24 | CAATGGAC | -0.0519 ± 0.011
25 | CTAGCAAG | 0.0488 ± 0.014
26 | GGCGCGAA | 0.4607 ± 0.0017
27 | CGCAACAG | 0.0766 ± 0.031
28 | CGAGGTCC | -0.166 ± 0.06
29 | GATCACAA | 0.163 ± 0.045
30 | AAAAGTGG | 0.107 ± 0.0099
31 | AACCGCAT | -0.147 ± 0.042
32 | ATGTCACA | 0.375 ± 0.013
33 | CACGACAC | 0.314 ± 0.0061
34 | GTGAAACA | 0.188 ± 0.036
35 | GCTTAAGC | -0.292 ± 0.0039
36 | CACCGTCC | 0.0123 ± 0.0021
37 | GTGAGAAC | 0.44 ± 0.0046
38 | GGGGCTGA | -0.1789 ± 0.00037
39 | CGCTATAA | 0.164 ± 0.045
40 | AGTGATAA | 0.317 ± 0.052
41 | AAGGCCGA | -0.191 ± 0.09
42 | ACAGCTAC | 0.115 ± 0.032
43 | AAGTGCTA | 0.448 ± 0.016
44 | CAACACGA | 0.161 ± 0.015
45 | GTCAACAC | 0.427 ± 0.012
46 | GAGTGTGC | 0.2606 ± 0.00088

Row | Sequence | PBM E-score of 8-mer
47 | GCACTTAC | 0.178 ± 0.015
48 | ACACGTGA | 0.292 ± 0.017
49 | CTCACAAC | 0.3462 ± 0.0029
50 | CGCCCTAC | -0.103 ± 0.061
51 | CTTCACAA | 0.225 ± 0.058
52 | CGGCTGTC | 0.0205 ± 0.07
53 | GCGTGCCA | 0.163 ± 0.015
54 | ACGACACG | 0.225 ± 0.062
55 | CTATGCAC | -0.129 ± 0.042
56 | CCTAGTTC | -0.072 ± 0.0041
57 | CTCCCAAC | -0.0412 ± 0.0027
58 | GATAACGC | 0.246 ± 0.0034
59 | AATTCGAC | -0.0254 ± 0.029
60 | AGGCGACA | 0.3974 ± 0.0038
61 | ACGAGGTG | 0.4446 ± 0.0042
62 | GGCACCTA | 0.412 ± 0.006
63 | AACACCAG | 0.335 ± 0.022
64 | GCCTTTCA | -0.0251 ± 0.074
65 | GGCAACAC | 0.38 ± 0.0047
66 | AGGTTCTC | 0.0874 ± 0.028
67 | AACCTCTG | -0.151 ± 0.032
68 | ACACCGGT | 0.22015 ± 2.8e-05
69 | GCGACACA | 0.302 ± 0.022

Row | Sequence | PBM E-score of 8-mer
70 | GGCAACGA | 0.0835 ± 0.033
71 | ACTTCGAC | 0.14 ± 0.024
72 | GACCTACA | -0.125 ± 0.019
73 | GAGCACCA | -0.0664 ± 0.018
74 | CCACCTAA | 0.146 ± 0.058
75 | ATGCGATC | -0.0333 ± 0.042
76 | ATCCCCAA | -0.227 ± 0.063
77 | TCTTCCCA | 0.114 ± 0.031
78 | AGATAAAT | -0.223 ± 0.057
79 | ACACTTGG | 0.395 ± 0.0073
80 | CCCATTTA | 0.0289 ± 0.005
81 | CGAACACC | 0.3416 ± 0.0028
82 | TCGCGCGA | 0.3886 ± 0.0024
83 | ATCACCAC | 0.15 ± 0.0054
84 | ATCACCTG | 0.379 ± 0.019
85 | GCGCTAAC | 0.4144 ± 0.0034
86 | GGCTCACA | 0.0846 ± 0.0034
87 | AAGCGCCG | -0.0564 ± 0.022
88 | GATGGCCC | -0.138 ± 0.0089
89 | GACTACCA | -0.0358 ± 0.082
90 | GCCTGTGA | 0.107 ± 0.014
91 | AATTGGCA | 0.247 ± 0.036
92 | AGTGGCAA | 0.304 ± 0.039

Row | Sequence | PBM E-score of 8-mer
93 | AATCACCT | 0.311 ± 0.017
94 | ATTATGCG | -0.162 ± 0.031
95 | TGGCTGAA | -0.23 ± 0.083
96 | CTGCCACA | 0.226 ± 0.014
97 | GAGTGCAA | 0.0826 ± 0.02
98 | AGGCAAAT | -0.324 ± 0.053
99 | AGGCCCTC | -0.448 ± 0.0054
100 | ACAACAAT | 0.109 ± 0.024
101 | AGTCACAC | 0.462 ± 0.0029
102 | AAGCGCCC | -0.0238 ± 0.0037
103 | GCCGACAA | 0.116 ± 0.04
104 | AACCTAAC | 0.0221 ± 0.052
105 | AAATTCAC | 0.263 ± 0.021
106 | TATCTACA | -0.0338 ± 0.029
107 | CGCGTGAA | 0.398 ± 0.033
108 | CTGTCACA | 0.4 ± 0.0052
109 | GGTGTGGA | 0.432 ± 0.015
110 | AAGTGTCC | 0.281 ± 0.011
111 | CGTTCGCC | 0.0701 ± 0.066
112 | AATCTTTA | -0.0517 ± 0.059
113 | ACCACCAC | 0.0224 ± 0.049
114 | GCTCTGAC | -0.205 ± 0.092
